Most compounds without a hit are left out; they make up all but 14% or so of the library.
LmPK inhibitor – qHTS Assay for Inhibitors of Leishmania Mexicana Pyruvate Kinase (LmPK) | purified LmPK, Kinase-Glo ATP luminescence, 1 h | Potency, µM (titrated, usually from 57.5 µM), most hits filed as inhibitors | actives 0.37% (n = 290,000) | AID 1721, 2009
Target sequence (Q27686 whole entry, looked up): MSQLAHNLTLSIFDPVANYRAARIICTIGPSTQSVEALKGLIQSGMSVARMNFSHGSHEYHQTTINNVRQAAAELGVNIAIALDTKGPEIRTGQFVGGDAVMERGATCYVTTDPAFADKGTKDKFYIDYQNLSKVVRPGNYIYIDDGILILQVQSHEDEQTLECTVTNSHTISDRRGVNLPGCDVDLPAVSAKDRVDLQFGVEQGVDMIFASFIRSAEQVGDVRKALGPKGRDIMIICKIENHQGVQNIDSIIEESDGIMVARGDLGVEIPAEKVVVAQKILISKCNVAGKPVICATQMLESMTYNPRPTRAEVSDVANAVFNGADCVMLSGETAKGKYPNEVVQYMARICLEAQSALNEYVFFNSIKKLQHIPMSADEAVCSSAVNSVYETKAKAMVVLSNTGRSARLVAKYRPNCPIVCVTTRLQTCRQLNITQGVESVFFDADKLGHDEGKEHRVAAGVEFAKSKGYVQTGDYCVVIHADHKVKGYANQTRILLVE
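qHTS format; LmPK 0.1 nM; substrates PEP 0.5 mM and ADP 0.1 mM. One-hour room-temperature incubation, then coupled luciferase luminescence; 0.5 nM enzyme wells mark activation.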
FBPA Giardia inh – qHTS Assay for Inhibitors of Fructose-1,6-bisphosphate Aldolase from Giardia Lamblia; Potency, µM (highest dose often 59.6 µM), actives largely listed as inhibitors; actives 0.71% (n = 290,000); A8B2U2; purified Giardia FBPA; note: nearly all actives have a fitted effect of over 55% in size
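40 nM FBPA preincubated 10 min at RT with compound (up to 57.5 uM final), then substrate plus GAPDH/TPI/NAD/arsenate coupling and diaphorase/resazurin added. Fluorescence read after 20 min at RT, 525/598 nm.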
CHX counter – Cycloheximide Counterscreen for Small Molecule Inhibitors of Shiga Toxin. cell reporter, cycloheximide protein synthesis inhibition counterscreen. max response, %. actives 12% (n = 300,000). AID 2314, 2010; in the data active = max response mostly above about 13%, no sharp cut-off; inactive = mostly below about 14%; note: read at 38.3 µM for the half of the compounds with a filed dose
Shiga inhibitor – A qHTS for Small Molecule Inhibitors of Shiga Toxin. Vero cells, Shiga toxin protein synthesis inhibition reporter. inhibition, % at 38.7 µM. actives 9.2% (n = 290,000). AID 2315, 2010; in the data active = inhibition mostly above about 28%, no sharp cut-off; inactive = mostly below about 43%
NS1 function inh – qHTS Assay for Inhibitors of Influenza NS1 Protein Function; Potency, µM (series often up to 46.1 µM); actives 0.4% (n = 270,000); calls by dose curve; note: actives are rising curves; nearly all actives have a fitted effect of over 50% in size
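Read-out: OD600 growth recovery of NS1-expressing budding yeast. Cells grown overnight at 30C in -URA glucose medium, washed, resuspended and diluted 1:100 in 2% galactose assay medium, pH 6.0. Same strain lacking NS1 served as positive control.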
Each line names hits and unclear results; the compound was inactive in the other large screens. Unless noted, calls come from the whole dose curve; as a rule, active = well fitted curve in the direction sought with a large enough effect; inconclusive = small, poorly fitted or top-dose-only effect, or another doubt; inactive = no such curve, though single readings can be large; an effect the other way counts as inactive or inconclusive.

COc1cc(-c2cc(C(=O)NCc3ccco3)c3ccccc3n2)cc(OC)c1OC	CHX counter 23
O=C(NNC(=O)[C@@H]1CCCC[C@@H]1C(=O)O)c1cccs1	CHX counter 29, Shiga inhibitor 58
Cc1cc(OCC(=O)c2cccc(C(F)(F)F)c2)n2cnnc2n1	none
Cc1nc(Cl)sc1C(=O)Nc1ccc(Cl)cc1	CHX counter 25, Shiga inhibitor 71
Cc1ccc(S(=O)(=O)N2CCN(C(=O)c3ccnn3C)CC2)cc1C	none (no result: FBPA Giardia inh)
Cc1ccc(C(=O)NCCCc2ccccc2)c(C)c1	CHX counter 42, Shiga inhibitor 60
COc1ccc(OC)c(CNc2nc3ccccc3n2CCN2CCCCC2)c1	none
CS(=O)(=O)Nc1ccc(C(=O)Nc2ccc3ccccc3c2)cc1	CHX counter 35 (no result: Shiga inhibitor)
Cc1ccc(S(=O)(=O)N(C)C)cc1NC(=S)Nc1cccc2ccccc12	none
O=C(O)C1C2C=CC(C2)C1C(=O)NCc1ccc(Cl)cc1Cl (configuration not stated)	none
CCOC(=O)CN1C(=O)/C(=C/c2ccc(Cl)cc2)Oc2ccccc21	none
CCc1ccc(/C=N/NC(=O)Cc2cccn2C)cc1	CHX counter 29, Shiga inhibitor 51
Cc1cc(C(=O)N2CCc3c([nH]c4ccccc34)C2c2cccc(Cl)c2)nn1C (configuration not stated)	CHX counter 45, Shiga inhibitor 50
O=[N+]([O-])c1ccc2nc(-c3ccccc3)oc2c1	CHX counter 26, Shiga inhibitor 71 (no result: NS1 function inh)
Cc1onc(-c2c(Cl)cccc2Cl)c1C(=O)N(C)Cc1ccccc1	none
CCOC(=O)CC(=O)CSc1nc2ccc(C)cc2cc1C#N	LmPK inhibitor 20µM, CHX counter 37, Shiga inhibitor 107
COc1ccc(/C=C/c2ccc3cccc(O)c3n2)cc1Br	CHX counter 47.7, Shiga inhibitor 115.3
CC(C)Oc1ccc(C(=O)NNC(=O)c2ccccc2C(=O)O)cc1	CHX counter 17
COc1ccc(NC(=O)c2cc3ccc(O)cc3o/c2=N\O)cc1	CHX counter 15
CC(=O)c1cc2c(cc1NC(=O)c1ccc(Cl)cc1)OCCO2	none (no result: Shiga inhibitor)
Cc1[nH][nH]c(=O)c1C(c1ccc(-c2cccc(Cl)c2)o1)c1c(C)[nH][nH]c1=O	FBPA Giardia inh 5µM
CS(=O)(=O)Nc1cccc(C2=NN(C(=O)CCCC(=O)O)C(c3cccs3)C2)c1 (configuration not stated)	none
COC(=O)c1ccc(CSc2nc3ccccc3o2)cc1	LmPK inhibitor inconclusive, CHX counter 30, Shiga inhibitor 55
Cc1cc(C)c2nc(NCc3ccccc3O)sc2c1	CHX counter 22, Shiga inhibitor 114
Cn1c(C[C@@H](O)c2nc3ccccc3n2C)nc2ccccc21	none (no result: LmPK inhibitor, FBPA Giardia inh, CHX counter, Shiga inhibitor)
Cc1ccc(OCCCCCN2CCOCC2)cc1	none
Cc1ccc(NC(=O)c2cccnc2)cc1S(=O)(=O)N(C)C	none (no result: NS1 function inh)
O=C(Nc1nnc(C2CC2)s1)c1cc2c(s1)CCCCCC2	none
Nc1ccccc1C(=O)N/N=C1\C2CN3CCN(C2)CC1(c1ccccc1)C3	CHX counter 50, Shiga inhibitor 81
CCOc1ccc(S(=O)(=O)Nc2cccc(OC)c2)cc1	none
O=C(CSc1n[nH]c(-c2ccccc2)n1)N1CCCC1	Shiga inhibitor 65.1
Cc1nn(C)c(C)c1C1Nc2ccccc2C(=O)N1O (configuration not stated)	CHX counter 16
N/C(=N\OC(=O)C1CCCCC1)c1cccc([N+](=O)[O-])c1	CHX counter 66, Shiga inhibitor 106
Cc1cccc(Cc2nnc(CCC(=O)N(C)C3CCOC3)o2)c1 (configuration not stated)	CHX counter 27, Shiga inhibitor 71
N#CCc1nc(CSc2nc3ccccc3s2)cs1	CHX counter 58, Shiga inhibitor 87
CSc1nsc(SCC(=O)Nc2ccc(C(N)=O)cc2)n1	none
COc1ccc(NC2=CC(=O)CC(C)(C)C2)cc1	none
Cc1cc(NC(=O)CCC(=O)N(c2ccccc2)C(C(=O)NC2CCCC2)c2ccccc2C)no1 (configuration not stated)	none
COc1cc(OC)cc(C(=O)NNc2nc3cc4c(cc3s2)OCO4)c1	none
O=C(OCc1ccc(Cl)cc1Cl)c1cccnc1Cl	none (no result: FBPA Giardia inh)
Cc1ccc(NC(=O)c2ccc3c(c2)CCN3S(C)(=O)=O)c(C)c1	none
CCc1ccccc1-n1c(SCC(=O)N2CCCC2)nc2[nH]ncc2c1=O	none (no result: NS1 function inh)

Bioassay records (PubChem BioAssay)
